Source: PubChem BioAssay (Tox21)
Where “and” joins values, the source holds several entries; their conditions need not be identical. Equal values may be shown once. Records with an inconclusive call do not appear. Entries that show only a call come without a potency. Calls of active or inactive are those of the source. Unless noted, the call rests on the fitted dose curve.

Key:
[1] = Nuclear factor erythroid 2-related factor 2/antioxidant responsive element (Nrf2/ARE) small molecule agonists: qHTS cell viability counter screen in human keratinocytes (AID 1919968; active means well fitted curve in the direction sought with a large enough effect in the repeat runs; an effect the other way counts as inactive or inconclusive; further: nearly all actives have a fitted effect of over 55% in size; further: potency means the concentration at half of the fitted maximal effect)
How it was run: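 Viability counter-screen: KeratinoSens reporter cells, DMSO-delivered compounds, 23 h at 37 C, CellTiter-Fluor fluorescence.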

[2] = molecular target: Gonadotropin-releasing hormone receptor (Homo sapiens) (UniProt P30968); experiment: Human gonadotropin-releasing hormone receptor (GnRHR) small molecule agonists, calcium flux assay in GnRHR-HEK293 cells (AID 1920063); further: nearly all actives have a fitted effect of over 35% in size
Sequence of Gonadotropin-releasing hormone receptor (Homo sapiens) (P30968 whole entry, looked up): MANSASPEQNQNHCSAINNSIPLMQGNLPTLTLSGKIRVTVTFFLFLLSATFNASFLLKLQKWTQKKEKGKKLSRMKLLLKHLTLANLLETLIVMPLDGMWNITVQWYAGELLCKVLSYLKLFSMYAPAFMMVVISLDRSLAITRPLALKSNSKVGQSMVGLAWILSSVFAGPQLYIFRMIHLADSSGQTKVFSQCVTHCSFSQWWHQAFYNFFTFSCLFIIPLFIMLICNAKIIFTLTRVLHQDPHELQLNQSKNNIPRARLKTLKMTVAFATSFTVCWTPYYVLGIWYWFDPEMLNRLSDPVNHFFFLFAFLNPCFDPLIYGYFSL
How it was run: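 Tox21-format agonist screen using human GnRHR-expressing HEK293 cells and a fluorescent calcium dye; kinetic 3-min fluorescence reading after compound addition, 15-point concentration series run in triplicate.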

[3] = molecular target: KiSS-1 receptor (Homo sapiens) (UniProt Q969F8); experiment: Human kisspeptin (KISS1R) small molecule agonists, calcium flux assay in KISS1R-HEK293 cells (AID 1920064; active means well fitted curve in the direction sought with a large enough effect in the repeat runs; an effect the other way counts as inactive or inconclusive)
Sequence of KiSS-1 receptor (Homo sapiens) (Q969F8 whole entry, looked up): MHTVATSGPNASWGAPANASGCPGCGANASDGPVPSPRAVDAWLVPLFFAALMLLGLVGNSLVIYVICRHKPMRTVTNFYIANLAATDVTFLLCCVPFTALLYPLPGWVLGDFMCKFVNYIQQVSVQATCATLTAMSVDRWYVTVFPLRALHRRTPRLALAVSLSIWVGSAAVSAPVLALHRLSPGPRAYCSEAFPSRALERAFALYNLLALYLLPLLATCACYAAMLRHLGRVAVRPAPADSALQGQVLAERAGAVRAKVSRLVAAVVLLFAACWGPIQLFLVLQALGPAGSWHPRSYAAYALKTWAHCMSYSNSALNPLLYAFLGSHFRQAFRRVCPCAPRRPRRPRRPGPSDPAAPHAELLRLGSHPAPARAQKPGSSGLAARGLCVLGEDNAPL
How it was run: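 Intracellular calcium mobilization in KISS1R-HEK293 cells was recorded by fluorescence (Ex/Em 480/540) for 3 min following compound addition to cells pre-loaded 1 h with calcium dye.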

[4] = G protein-coupled receptor (GPCR) small molecule agonists, calcium flux assay: HEK293 wild type cell line counter screen (AID 1920065)
How it was run: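 In this agonist-mode screen, ATP is the positive control and DMSO the vehicle. Cells grow 18 h before a 1 h dye incubation at 37 C; signal is taken at Ex/Em 480/540 over 3 min.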

[5] = p53 small molecule agonists, cell-based qHTS assay with human liver microsomes (AID 1963577);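 further: p53 response element beta-lactamase reporter cells with liver microsomes plus NADPH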
How it was run: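 16 h, 37 C exposure of p53RE-bla cells to compounds with human liver microsomes and NADPH (0.5 mg/mL final each); detection via LiveBLAzer mixture, 2 h dark at room temperature.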

[6] = p53 small molecule agonists, cell-based qHTS assay with rat liver microsomes (AID 1963578)
How it was run: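 With rat liver microsomes and NADPH present (0.5 mg/mL final each), p53RE-bla cells are treated with compound for 16 h at 37 C. LiveBLAzer detection mixture is then applied for 2 h at room temperature in the dark.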

[7] = p53 small molecule agonists, cell-based qHTS assay with human liver microsomes: qHTS cell viability counter screen (AID 1963579); further: nearly all actives have a fitted effect of over 45% in size
How it was run: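 In this multiplexed counter screen, the reporter plates were subsequently treated with CellTiter-Glo so that cell viability, reflected by luminescence, could be recorded for p53RE-bla cells dosed 16 h with compounds under microsomal activation (HLM and NADPH).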

[8] = p53 small molecule agonists, cell-based qHTS assay: qHTS cell viability counter screen (AID 1963581); further: nearly all actives have a fitted effect of over 45% in size
How it was run: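 Compounds are pinned onto HCT-116 p53RE-bla cells and left 16 h at 37 C. Following the reporter FRET read, ATP is quantified by CellTiter-Glo luminescence after 30 min at room temperature.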

[9] = p53 small molecule agonists, cell-based qHTS assay (AID 1963582; active means well fitted activation curve with a large enough effect in the signal ratio in the repeat runs, not every such curve was filed as active; the % refers to the signal ratio)
How it was run: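 Agonist activity was scored from beta-lactamase FRET fluorescence in p53RE-bla cells treated 16 h at 37 C with compounds in DMSO, substrate incubation being 2 h at room temperature.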

[10] = molecular target: 5-hydroxytryptamine receptor 2A (Homo sapiens) (UniProt P28223); experiment: 5-hydroxytryptamine receptor 2A (HTR2A) small molecule antagonists, cell-based qHTS assay (AID 1963586); further: nearly all actives have a fitted effect of over 45% in size; further: potency means the concentration at half of the fitted maximal effect
Sequence of 5-hydroxytryptamine receptor 2A (Homo sapiens) (P28223 whole entry, looked up): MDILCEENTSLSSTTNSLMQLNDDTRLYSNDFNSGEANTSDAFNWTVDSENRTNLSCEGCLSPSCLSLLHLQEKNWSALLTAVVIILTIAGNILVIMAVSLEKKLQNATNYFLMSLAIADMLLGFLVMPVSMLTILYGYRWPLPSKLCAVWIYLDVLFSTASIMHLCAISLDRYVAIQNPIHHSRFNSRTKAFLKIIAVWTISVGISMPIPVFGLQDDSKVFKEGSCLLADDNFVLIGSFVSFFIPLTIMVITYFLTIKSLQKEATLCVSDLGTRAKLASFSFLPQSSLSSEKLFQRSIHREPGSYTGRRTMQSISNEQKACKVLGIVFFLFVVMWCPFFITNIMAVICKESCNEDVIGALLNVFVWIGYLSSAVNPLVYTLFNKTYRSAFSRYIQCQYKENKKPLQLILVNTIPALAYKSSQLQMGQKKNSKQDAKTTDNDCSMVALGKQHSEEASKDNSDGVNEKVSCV
How it was run: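 Antagonist-mode intracellular calcium assay: DOI (4 nM) added after 5 min compound pre-incubation at room temperature to dye-loaded HTR2A-CHO cells. Fluorescence followed for 3 min, sampled every second.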

[11] = molecular target: 5-hydroxytryptamine receptor 2A (Homo sapiens) (UniProt P28223); experiment: 5-hydroxytryptamine receptor 2A (HTR2A) small molecule agonists, cell-based qHTS assay (AID 1963587); further: nearly all actives have a fitted effect of over 30% in size
How it was run: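 HTR2A-CHO cells, plated 18 h at 37 C/5% CO2, dye-loaded 1 h at 37 C; compounds in DMSO added by pin tool (agonist mode). Intracellular calcium flux read as kinetic fluorescence on FDSS over 2 min at 1 s intervals.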

[12] = molecular target: Muscarinic acetylcholine receptor M1 (Homo sapiens) (UniProt P11229); experiment: Cholinergic receptor muscarinic 1 (CHRM1) small molecule antagonists, cell-based qHTS assay (AID 1963588); further: nearly all actives have a fitted effect of over 40% in size
Sequence of Muscarinic acetylcholine receptor M1 (Homo sapiens) (P11229 whole entry, looked up): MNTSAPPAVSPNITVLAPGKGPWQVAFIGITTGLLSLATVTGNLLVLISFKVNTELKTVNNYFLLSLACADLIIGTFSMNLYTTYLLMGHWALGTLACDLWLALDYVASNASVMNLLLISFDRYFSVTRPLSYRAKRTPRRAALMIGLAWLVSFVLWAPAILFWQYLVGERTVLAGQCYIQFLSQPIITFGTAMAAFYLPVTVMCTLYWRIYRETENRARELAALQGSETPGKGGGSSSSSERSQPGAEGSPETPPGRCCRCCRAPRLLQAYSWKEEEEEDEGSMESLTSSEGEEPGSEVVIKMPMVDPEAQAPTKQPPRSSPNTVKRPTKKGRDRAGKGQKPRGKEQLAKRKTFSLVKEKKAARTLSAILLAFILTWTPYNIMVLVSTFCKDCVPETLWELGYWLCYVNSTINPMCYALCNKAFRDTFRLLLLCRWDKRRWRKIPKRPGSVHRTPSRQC
How it was run: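 CHRM1-CHO calcium-flux assay, antagonist mode. Cells were seeded 18 h, dye-loaded 1 h at 37 C and given compound for 5 min at RT, then acetylcholine was added at 50nM. FDSS fluorescence was read 3 min; 15 concentrations, three runs.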

[13] = cAMP Responsive Elements (CRE) small molecule agonists, cell-based qHTS assay (AID 1963590)
How it was run: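 FRET-based beta-lactamase readout (LiveBLAzer B/G, 2 h RT) quantified CRE activation in HEK 293T CRE-bla cells after 3 h treatment with DMSO-dissolved compounds.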

[14] = cAMP Responsive Elements (CRE) small molecule antagonists, cell-based qHTS assay (AID 1963591; active means well fitted inhibition curve with a large enough effect in the signal ratio in the repeat runs, not every such curve was filed as active; the % refers to the signal ratio)
How it was run: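 qHTS in CRE-bla HEK 293T cells: compound in DMSO, then 0.25 uM NKH477 (final), 3 h at 37 °C/5% CO2; beta-lactamase FRET read-out after 2 h substrate incubation.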

[15] = molecular target: Beta-2 adrenergic receptor (Homo sapiens) (UniProt P07550); experiment: Adrenergic beta2 receptor (ADRB2) small molecule antagonists, cell-based qHTS assay (AID 1963592); further: series mostly up to about 92 µM; nearly all actives have a fitted effect of over 50% in size
Sequence of Beta-2 adrenergic receptor (Homo sapiens) (P07550 whole entry, looked up): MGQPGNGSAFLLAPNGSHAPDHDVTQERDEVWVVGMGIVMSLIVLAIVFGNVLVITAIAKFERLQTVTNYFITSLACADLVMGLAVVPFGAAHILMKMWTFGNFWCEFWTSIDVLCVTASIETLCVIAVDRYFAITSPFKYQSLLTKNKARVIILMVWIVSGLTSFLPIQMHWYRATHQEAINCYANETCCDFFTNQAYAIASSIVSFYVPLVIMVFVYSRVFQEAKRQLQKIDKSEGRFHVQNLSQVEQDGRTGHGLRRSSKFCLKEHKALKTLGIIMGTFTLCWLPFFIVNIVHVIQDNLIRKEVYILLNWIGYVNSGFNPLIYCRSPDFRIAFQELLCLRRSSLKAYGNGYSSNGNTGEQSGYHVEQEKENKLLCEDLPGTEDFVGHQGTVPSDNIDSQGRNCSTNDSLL
How it was run: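 Cells (CHO, stable ADRB2 overexpression) incubated 18-20hr at 37C; compounds added from DMSO; agonist mix (1nM isoproterenol, 100uM IBMX, 25uM Ro-20-1724) added; 0.5hr RT; d2-cAMP and anti-cAMP-cryptate added; 1hr RT; 665/615 nm read.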

[16] = molecular target: Beta-2 adrenergic receptor (Homo sapiens) (UniProt P07550); experiment: Adrenergic beta2 receptor (ADRB2) small molecule agonists, cell-based qHTS assay (AID 1963593);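 further: CHO cells stably overexpressing human ADRB2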
How it was run: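 CHO cells stably over-expressing ADRB2 were plated overnight at 37C, then dosed with compounds plus a stimulation mix containing 100uM IBMX and 25uM Ro-20-1724 for 0.5hr at room temperature. cAMP was measured by HTRF competition, 1hr.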

[17] = molecular target: D(2) dopamine receptor (Homo sapiens) (UniProt P14416); experiment: Dopamine D2 receptor (DRD2) small molecule agonists, cell-based qHTS assay (AID 1963594); further: nearly all actives have a fitted effect of over 35% in size
Sequence of D(2) dopamine receptor (Homo sapiens) (P14416 whole entry, looked up): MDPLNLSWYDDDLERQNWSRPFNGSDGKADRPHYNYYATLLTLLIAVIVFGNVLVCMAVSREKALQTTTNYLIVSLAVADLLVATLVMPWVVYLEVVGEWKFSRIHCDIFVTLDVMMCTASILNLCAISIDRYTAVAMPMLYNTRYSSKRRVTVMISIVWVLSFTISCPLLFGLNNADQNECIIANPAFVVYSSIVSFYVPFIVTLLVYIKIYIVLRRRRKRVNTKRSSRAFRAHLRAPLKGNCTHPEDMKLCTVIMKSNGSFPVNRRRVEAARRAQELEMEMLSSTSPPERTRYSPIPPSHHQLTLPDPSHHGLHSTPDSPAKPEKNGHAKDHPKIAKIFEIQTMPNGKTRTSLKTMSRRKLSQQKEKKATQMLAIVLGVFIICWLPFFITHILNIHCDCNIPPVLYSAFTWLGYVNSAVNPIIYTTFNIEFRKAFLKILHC
How it was run: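 HEK293 cells stably expressing DRD2 were cultured 24 h at 37 C, then given Ro20-1724 (0.1 mM final) and compounds for 10 min at room temperature. NKH477 (200nM) was then added for 30 min. cAMP was read by HTRF.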

[18] = molecular target: D(2) dopamine receptor (Homo sapiens) (UniProt P14416); experiment: Dopamine D2 receptor (DRD2) small molecule antagonists, cell-based qHTS assay (AID 1963595; active means well fitted inhibition curve with a large enough effect in the signal ratio in the repeat runs, with a control signal flat; the % refers to the signal ratio)
How it was run: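 Cells were plated and grown for 24 h at 37 °C. Ro20-1724 (0.1 mM final) went in first, then compound for 10 min. NKH477 (200 nM) with quinpirole (12 nM) followed for 30 min at RT, then HTRF detection reagents for 1 h.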

[19] = p53 small molecule agonists, cell-based qHTS assay with rat liver microsomes: qHTS cell viability counter screen (AID 1963580); further: nearly all actives have a fitted effect of over 45% in size
How it was run: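 p53RE-bla HCT-116 cells (4,000/well) rested 5 h at 37 C, then given Tox21 compounds in DMSO with rat liver microsomes (0.5 mg/mL final) plus NADPH (0.5 mg/mL final) for 16 h at 37 C. Viability read by CellTiter-Glo luminescence after 30 min at room temperature.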

[20] = molecular target: Muscarinic acetylcholine receptor M1 (Homo sapiens) (UniProt P11229); experiment: Cholinergic receptor muscarinic 1 (CHRM1) small molecule agonists, cell-based qHTS assay (AID 1963589); further: nearly all actives have a fitted effect of over 35% in size
How it was run: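 Stable CHRM1-CHO cells (human receptor) were incubated 18 h, dye-loaded for 1 h at 37 C and exposed to test compounds for agonist activity, with calcium-dependent fluorescence followed kinetically.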

SMILES: NCCC(O)(P(=O)(O)O)P(=O)(O)O
- Potency [1]: inactive
- Potency [2]: inactive
- Potency [3]: inactive
- Potency [4]: inactive
- Potency [5]: inactive
- Potency [6]: inactive
- Potency [7]: inactive
- Potency [8]: inactive
- Potency [9]: inactive
- Potency [10]: inactive
- Potency [11]: inactive
- Potency [12]: inactive
- Potency [13]: inactive
- Potency [14]: inactive
- Potency [15]: inactive
- Potency [16]: inactive
- Potency [17]: inactive
- Potency [18]: inactive

SMILES: CC(C)CC=O
- Potency [1]: inactive
- Potency [2]: inactive
- Potency [3]: inactive
- Potency [4]: inactive
- Potency [5]: inactive
- Potency [6]: inactive
- Potency [19]: inactive
- Potency [8]: inactive
- Potency [9]: inactive
- Potency [10]: inactive
- Potency [11]: inactive
- Potency [12]: inactive
- Potency [20]: inactive
- Potency [13]: inactive
- Potency [14]: inactive
- Potency [15]: inactive
- Potency [17]: inactive
- Potency [18]: inactive

SMILES: c1ccc2ncccc2c1
- Potency [1]: inactive
- Potency [2]: inactive
- Potency [3]: inactive
- Potency [4]: inactive
- Potency [6]: inactive
- Potency [7]: inactive
- Potency [19]: inactive
- Potency [9]: inactive
- Potency [10]: inactive
- Potency [11]: inactive
- Potency [12]: inactive
- Potency [20]: inactive
- Potency [13]: inactive
- Potency [14]: inactive
- Potency [15]: inactive
- Potency [17]: inactive
- Potency [18]: inactive

SMILES: CCOC(=O)CC(C)=O
- Potency [1]: inactive
- Potency [2]: inactive
- Potency [3]: inactive
- Potency [4]: inactive
- Potency [7]: inactive
- Potency [19]: inactive
- Potency [8]: inactive
- Potency [10]: inactive
- Potency [12]: inactive
- Potency [20]: inactive
- Potency [13]: inactive
- Potency [14]: inactive
- Potency [17]: inactive
- Potency [18]: inactive

SMILES: CC(C)(C)CC(C)(C)c1ccc(O)c(-n2nc3ccccc3n2)c1
- Potency [1]: 48.6 µM (active)
- Potency [2]: inactive
- Potency [3]: inactive
- Potency [4]: inactive
- Potency [5]: inactive
- Potency [6]: inactive
- Potency [7]: inactive
- Potency [8]: inactive
- Potency [9]: inactive
- Potency [10]: inactive
- Potency [11]: inactive
- Potency [12]: inactive
- Potency [20]: inactive
- Potency [13]: inactive
- Potency [14]: inactive
- Potency [15]: inactive
- Potency [16]: inactive
- Potency [17]: inactive
- Potency [18]: inactive

SMILES: CCc1occc(=O)c1O
- Potency [1]: inactive
- Potency [2]: inactive
- Potency [3]: inactive
- Potency [4]: inactive
- Potency [5]: inactive
- Potency [6]: inactive
- Potency [7]: inactive
- Potency [8]: inactive
- Potency [9]: inactive
- Potency [10]: inactive
- Potency [11]: inactive
- Potency [20]: inactive
- Potency [13]: inactive
- Potency [15]: inactive
- Potency [16]: inactive
- Potency [17]: inactive
- Potency [18]: inactive

SMILES: O=C(Oc1ccccc1)c1ccc(O)cc1
- Potency [1]: inactive
- Potency [3]: inactive
- Potency [4]: inactive
- Potency [5]: inactive
- Potency [6]: inactive
- Potency [7]: inactive
- Potency [19]: inactive
- Potency [8]: inactive
- Potency [9]: inactive
- Potency [10]: 26.7 µM (active) and 13.3 µM (active)
- Potency [11]: inactive
- Potency [12]: inactive
- Potency [20]: inactive
- Potency [13]: inactive
- Potency [14]: inactive
- Potency [15]: inactive
- Potency [18]: inactive
